Assay results from PubChem BioAssay (Tox21).
Values joined by “and” are separate entries in the source; they are usually repeats but may differ in a detail not shown here. Equal entries are not always repeated. Inconclusive results are not listed. Entries that show only a call come without a potency. Active and inactive are the calls of the source. Calls follow the shape of the dose curve; as a rule, active = well fitted inhibition curve with a large enough effect in the repeat runs; inconclusive = weak or mixed curves; inactive = no such curve, though single readings can be large or run the other way.
Potency is read from the fitted curve at half-maximal effect.

Experiment: qHTS assay to identify small molecule antagonists of the thyroid receptor (TR) signaling pathway (AID 743065); also: nearly all actives have a fitted effect of over 55% in size
Details: GH3.TRE-Luc, T3-stimulated luciferase inhibition, 23.5 h; series mostly up to 70.3 µM
Source text: U.S. Tox21 Program National Center for Advancing Translational Sciences [NCATS] NIH Chemical Genomics Center [NCGC] U.S. Environmental Protection Agency [EPA] National Institutes of Environmental Health Sciences [NIEHS] National Toxicology Program [NTP] U.S. Food and Drug Administration [FDA] Tox21 Assay Overview: Thyroid receptor (TR), a nuclear hormone receptor, plays an important role in development, proliferation, differentiation, metabolism, brain function, and cardiovascular system. […] To profile the Tox21 10K compound library in TR signaling, a cell-based GH3-TRE-Luc assay (GH3.TRE-Luc cell line, developed by the laboratory of Dr. Albertinka J. Murk, Wageningen University) was used to measure the inhibition of TR. GH3 (rat pituitary tumor) cells stably expressing a TR activity sensor consisting of two TR response elements and a luciferase reporter gene.
Tox21 Assay Protocol Summary: GH3.TRE-Luc cells were dispensed at 1500 cells/4 uL/well into 1536-well white solid bottom plates using a Multidrop Combi dispenser (Thermo Fisher Scientific Inc., Waltham, MA). After the assay plates were incubated at 37 C for 4 hours, 23 nL of library compound or DMSO controls was transferred to the assay plates by a pintool station (Kalypsys, San Diego, CA), followed by addition of 1 ul of T3 (1 nM, final concentration in the wells) to stimulate TR transactivation. The assay plates were incubated at 37 C for 23.5 h, and then 1 uL of CellTiter-Fluor reagent (Promega, Madision, WI) of measuring cytotoxicity was added to each well using a Bioraptr Flying Reagent Dispenser (FRD) workstation (Beckman Coulter, Indianapolis, IN, USA). The plates were incubated at 37 C and 5% CO2 for additional 30 min, and fluorescence intensity was measured by a ViewLux plate reader (PerkinElmer, Shelton, CT). For measuring luciferase reporter gene activity, 4 uL of ONE-Glo Luciferase Assay reagent (Promega) was added to each well using a Bioraptr FRD (Beckman Coulter), followed by 30 min incubation at room temperature. The luminescence intensity of plates was recorded by a ViewLux plate reader (PerkinElmer, Shelton, CT).
In the case of `N=c1ccn2c(n1)O[C@H]1[C@H](O)[C@@H](CO)O[C@H]12`, the Potency is reported as 531 nM (active) and 545 nM (active). With `C/C=C/C=C/CO` the Potency was “inactive”. In the case of `CCOc1ccc(O)cc1`, the Potency is reported as “inactive”. For `S=C([S-])NCCNC(=S)[S-].[Mn+2]`, the Potency was “inactive”. In the case of `CC(C)(C)Cl`, the Potency is reported as “inactive”. For `CC1=CCCC(C)(C)C12CCC(C)O2` (stereo not given), the Potency was “inactive”. With `CCO[Si](CCCCl)(OCC)OCC` the Potency was “inactive”. For `CCCCCCCCCCCCCCOS(=O)(=O)O`, the Potency was 48.6 µM (active). In the case of `CN(C)CCN(Cc1ccc(Cl)cc1)c1ccccn1`, the Potency is reported as 10.1 µM (active). In the case of `C=CC(=O)OCCOCCOCCOCCOC(=O)C=C`, the Potency is reported as 15.4 µM (active) and 27.1 µM (active). For `O=C(OCCc1ccccc1)c1ccccc1`, the Potency was “inactive”. For `CCCCCCCCCOS(=O)(=O)O`, the Potency was “inactive”. With `O=C(O)c1nc(Cl)c(Cl)c(Cl)c1Cl` the Potency was “inactive”. With `Cc1ncc(CO)c(C=O)c1O` the Potency was “inactive”. For `C[C@H](CCC(=O)O)[C@H]1CC[C@H]2[C@@H]3CC[C@@H]4C[C@H](O)CC[C@]4(C)[C@H]3C[C@H](O)[C@]12C`, the Potency was 68.8 µM (active). In the case of `OC[C@H]1O[C@@H](OCCc2ccc(O)cc2)[C@H](O)[C@@H](O)[C@@H]1O`, the Potency is reported as “inactive”. With `CC(=O)OC[C@H]1O[C@@H](n2ncc(=O)[nH]c2=O)[C@H](OC(C)=O)[C@@H]1OC(C)=O` the Potency was “inactive”. With `CC(C)OC(=O)C(C)N(C(=O)c1ccccc1)c1ccc(F)c(Cl)c1` (stereo not given) the Potency was 61.1 µM (active). With `C=C1[C@H]2CC[C@@H]3[C@H]2C(C)(C)CCC[C@]13C` the Potency was “inactive”. With `CCOC(=O)COC(=O)c1cc(Oc2ccc(C(F)(F)F)cc2Cl)ccc1[N+](=O)[O-]` the Potency was “inactive”. For `COC(=O)C1=C(C)NC(COC(N)=O)=C(C(=O)OC(C)C)C1c1cccc(Cl)c1Cl` (stereo not given), the Potency was 16.8 µM (active). With `O=C1OC(CN2CCOCC2)CN1/N=C/c1ccc([N+](=O)[O-])o1` (stereo not given) the Potency was “inactive”. For `C#CCN(C)CCCOc1ccc(Cl)cc1Cl`, the Potency was “inactive”. With `CCCCCCCC/C=C\CCCCCCCC(=O)OCC` the Potency was “inactive”. For `CC(C)(O)c1ccc(CNC(=O)c2cccnc2Oc2ccc(F)cc2)cc1`, the Potency was “inactive”. For `O=C(O)CNCC(=O)O`, the activity, negative = inhibition was -3.78% [at 8.44 µM] (inactive). With `CCCCCCCCO[C@@H]1O[C@H](CO)[C@@H](O)[C@H](O)[C@H]1O` the Potency was “inactive”. In the case of `CC(COCCO)OCCO` (stereo not given), the Potency is reported as “inactive”. In the case of `C=C(C)C(=O)OCCOCC`, the Potency is reported as “inactive”. For `O=C1C(O)=C(O)C(=O)C(O)=C1O`, the Potency was “inactive”. In the case of `CC1OC(=O)C(C)OC1=O` (stereo not given), the Potency is reported as “inactive”. For `COc1cc2nc(N3CCN(C(=O)C4COc5ccccc5O4)CC3)nc(N)c2cc1OC` (stereo not given), the Potency was 29.8 µM (active). In the case of `Nc1ccccc1S(=O)(=O)c1ccccc1`, the Potency is reported as “inactive”. For `O=C(c1ccc(F)cc1)C1CCN(CCn2c(=S)[nH]c3ccccc3c2=O)CC1`, the Potency was “inactive”. In the case of `C=CCOC(=O)CCC1CCCCC1`, the Potency is reported as “inactive”. In the case of `Nc1ncn([C@H]2C[C@H](O)[C@@H](CO)O2)c(=O)n1`, the Potency is reported as “inactive”. In the case of `CCOC(=O)Cc1cccc2ccccc12`, the Potency is reported as “inactive”. For `C=CCOc1ccccc1OCC(O)CNC(C)C` (stereo not given), the Potency was “inactive”. For `CCCNCC(O)COc1ccccc1C(=O)CCc1ccccc1` (stereo not given), the Potency was 23.7 µM (active). In the case of `CCCCOC(=O)CCCCCCCC(=O)OCCCC`, the Potency is reported as “inactive”.
